Columns and labels:
Settings in all cases: concentration: 1 μM, replicates: in singlicate; n = 1
[1] = system: T1, GRK2
T1 construct: gene ADRBK1

[2] = system: T2, GRK3
T2 construct: gene ADRBK2

[3] = system: GRK4
[4] = system: GRK7
[5] = system: GSK3A
[6] = system: GSK3B
[7] = system: T3, HASPIN
T3 construct: gene GSG2

[8] = system: HCK
[9] = system: HIPK1
[10] = system: HIPK2
[11] = system: HIPK3
[12] = system: HIPK4
[13] = system: HPK1
[14] = system: HUNK
[15] = system: ICK
[16] = system: IGF1R
[17] = system: T4, IKK-alpha
T4 construct: gene CHUK

[18] = system: T5, IKK-beta
T5 construct: gene IKBKB

[19] = system: T6, IKK-epsilon
T6 construct: gene IKBKE

[20] = system: INSRR
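Further: KINOMEscan kinase panel screen.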

Row | Compound | %Inh [1] [%] | %Inh [2] [%] | %Inh [3] [%] | %Inh [4] [%] | %Inh [5] [%] | %Inh [6] [%] | %Inh [7] [%] | %Inh [8] [%] | %Inh [9] [%] | %Inh [10] [%] | %Inh [11] [%] | %Inh [12] [%] | %Inh [13] [%] | %Inh [14] [%] | %Inh [15] [%] | %Inh [16] [%] | %Inh [17] [%] | %Inh [18] [%] | %Inh [19] [%] | %Inh [20] [%]
1 | Cc1nnc(-c2ccc(C)c(-c3ccc(C(=O)O)cc3)c2)o1 [GW608005] | 0 | 0 | 0 | 0 | 7 | 0 | 0 | 0 | 0 | 0 | 7 | 0 | 7 | 0 | 0 | 0 | 30 | 25 | 1 | 10
2 | COc1cc(Nc2nccc(N3CCC(NC(=O)C(C)c4ccc(Cl)cc4)C3)n2)cc(OC)c1OC (centres unmarked) [GSK1379757] | 0 | 17 | 37 | 0 | 0 | 0 | 21 | 11 | 0 | 0 | 0 | 0 | 37 | 16 | 0 | 13 | 0 | 0 | 23 | 0
3 | Cc1cccc(-c2cc(-c3c[nH]nc3-c3ccccn3)ccn2)c1 [GW679395] | 0 | 39 | 0 | 0 | 17 | 7 | 25 | 0 | 0 | 0 | 13 | 0 | 32 | 10 | 9 | 0 | 4 | 25 | 21 | 0
4 | O=C(Nc1ccc2c(c1)OCO2)NC1CCN(c2ccnc(NCc3ccc(F)cc3)n2)CC1 [GSK1379859] | 0 | 0 | 0 | 0 | 2 | 8 | 0 | 0 | 0 | 0 | 9 | 0 | 29 | 1 | 0 | 0 | 0 | 0 | 11 | 0
5 | COc1ccc(-c2cc3c(C)nc(N)nc3n([C@H]3CC[C@H](OCCO)CC3)c2=O)cn1 | 17 | 0 | 1 | 1 | 0 | 1 | 33 | 13 | 17 | 0 | 5 | 0 | 0 | 0 | 0 | 0 | 0 | 0 | 0 | 0
6 | COc1cc(Nc2nccc(N3CCC(NC(=O)C4COc5ccccc5O4)C3)n2)cc(OC)c1OC (centres unmarked) [GSK1379761] | 0 | 38 | 0 | 0 | 0 | 3 | 55 | 0 | 0 | 0 | 0 | 0 | 51 | 30 | 0 | 0 | 21 | 0 | 0 | 0
7 | C[C@@H]1CC[C@H](C(=O)NC2CCCCC2)CN1c1cc(-c2ccc3c(N)n[nH]c3c2)nc(N)n1 [GSK2291363] | 0 | 32 | 45 | 0 | 5 | 17 | 2 | 0 | 9 | 0 | 14 | 0 | 50 | 0 | 18 | 30 | 0 | 0 | 25 | 0
8 | CCC(=O)c1c(-c2ccccc2)c2cc(Cl)ccc2c(=O)n1Cc1cc(S(C)(=O)=O)n(CC(F)F)n1 | 0 | 0 | 4 | 0 | 0 | 0 | 26 | 0 | 25 | 0 | 0 | 0 | 0 | 3 | 0 | 10 | 0 | 0 | 0 | 0
9 | CCCNC(=O)Nc1ccc(Oc2ncnc3ccn(C)c23)cc1 | 40 | 0 | 6 | 29 | 0 | 21 | 41 | 7 | 35 | 29 | 14 | 19 | 0 | 0 | 17 | 0 | 1 | 0 | 0 | 0
10 | O=C(NCc1cccs1)c1cc(C(=O)c2c(Cl)cccc2Cl)c[nH]1 [GW823670] | 16 | 25 | 8 | 0 | 0 | 0 | 0 | 25 | 17 | 0 | 0 | 0 | 37 | 31 | 0 | 1 | 0 | 0 | 3 | 0

From publication PMC5540273 (PLoS ONE, 2017)
